Screening results deposited in PubChem by National Center for Advancing Translational Sciences (NCATS).
A selection: hits, their analogues and other compounds. The true share with any hit is near 11%.
ERK AVP block – qHTS Assay for Inhibitors of the ERK Signaling Pathway using a Homogeneous Screening Assay; AID 995, 2007; HEK293-V1b, vasopressin-stimulated pERK AlphaScreen; Potency, µM (titrated, usually from 57.5 µM), most hits filed as inhibitors; 72,000 compounds, 0.99% hits; also: nearly all actives have a fitted effect of over 55% in size
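V1b-HEK293 cells; cpd 30 min 37C; 25 nM vasopressin 5 min; lyse 10 min; AlphaScreen beads 5 hr RT. Normalized to DMSO basal and 25 nM vasopressin; AC50 by Hill fit.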
PK Bst – Pyruvate Kinase | 51,000 compounds, 1.2% hits | Potency, µM | purified pyruvate kinase, luminescence ATP production; ribose 5-phosphate activator present at AC10 | AID 361, 2006; in the data active = potency below about 11 µM; inconclusive = mostly about 12 µM to 25 µM;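 the screen sought inhibitors and activators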
15-hLO inh – qHTS Assay for Inhibitors of 15-hLO (15-human lipoxygenase); AID 887, 2007; Polyunsaturated fatty acid lipoxygenase ALOX15 (Homo sapiens), P16050; Potency, µM (top dose mostly 57.1 µM), hits mostly inhibitors; purified 15hLO-1, xylenol orange hydroperoxide absorbance; 74,000 compounds, 1.4% hits; also: nearly all actives have a fitted effect of over 55% in size
Target sequence (P16050 whole entry, looked up): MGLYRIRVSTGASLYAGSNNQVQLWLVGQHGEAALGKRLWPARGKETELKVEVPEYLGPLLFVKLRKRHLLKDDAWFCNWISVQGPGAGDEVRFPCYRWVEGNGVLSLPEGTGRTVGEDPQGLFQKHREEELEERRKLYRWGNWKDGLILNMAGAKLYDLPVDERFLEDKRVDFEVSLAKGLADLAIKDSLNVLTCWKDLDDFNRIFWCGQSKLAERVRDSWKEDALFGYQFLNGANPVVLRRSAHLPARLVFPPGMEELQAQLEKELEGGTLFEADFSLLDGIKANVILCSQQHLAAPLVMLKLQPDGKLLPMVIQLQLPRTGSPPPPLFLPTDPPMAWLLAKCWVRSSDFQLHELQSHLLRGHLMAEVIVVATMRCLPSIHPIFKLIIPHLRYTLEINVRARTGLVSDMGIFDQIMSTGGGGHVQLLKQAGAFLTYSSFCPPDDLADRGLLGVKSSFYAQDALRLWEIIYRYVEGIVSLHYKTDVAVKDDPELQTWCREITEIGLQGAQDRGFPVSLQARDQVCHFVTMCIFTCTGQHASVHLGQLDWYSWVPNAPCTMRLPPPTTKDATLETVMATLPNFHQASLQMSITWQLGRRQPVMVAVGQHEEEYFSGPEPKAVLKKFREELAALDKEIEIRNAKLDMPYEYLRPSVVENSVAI
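Quantitative HTS in 25 mM Hepes pH 7.5 containing 0.01% Triton X-100: human 15hLO-1 at 40 nM, arachidonic acid at 50 uM, 6 min turnover. Product quantified via ferrous oxidation/xylenol orange, 573:405 nm absorbance ratio.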
HADH2 inh – qHTS Assay for Inhibitors of HADH2 (Hydroxyacyl-Coenzyme A Dehydrogenase, Type II) | 3-hydroxyacyl-CoA dehydrogenase type-2 (Homo sapiens), Q99714 | recombinant HADH2, NADH fluorescence, beta-hydroxybutyryl-CoA | Potency, µM (series often up to 57.1 µM), most hits filed as inhibitors | 73,000 compounds, 3.4% hits | AID 886, 2007; also: nearly all actives have a fitted effect of over 60% in size
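20 nM HADH2 + cpd, 15 min RT; add 1 mM NAD+/90 uM beta-hydroxybutyryl-CoA; kinetic fluorescence 360/450 nm, 4 min. Tris-HCl pH 9.0, 0.01% Tween-20.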
HSD17B inh – qHTS Assay for Inhibitors of HSD17B4, hydroxysteroid (17-beta) dehydrogenase 4; 75,000 compounds, 7.6% hits; 3-hydroxyacyl-CoA dehydrogenase type-2 (Homo sapiens), Q99714; Potency, µM (titrated, usually from 57.1 µM), most hits filed as inhibitors; recombinant HSD17B10, NADH fluorescence kinetic;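 also: the protocol describes HADH2 (HSD17B10) and not the HSD17B4 of the title; nearly all actives have a fitted effect of over 70% in size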
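20 nM HADH2, pH 9.0 Tris/Tween; cpd preinc 15 min RT; start w/ 1 mM NAD+ + 90 uM b-hydroxybutyryl-CoA; kinetic fluor ex360/em450 q30s x 4 min; delta last-first.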
FLuc inh – qHTS Assay for Inhibitors of Firefly Luciferase; AID 411, 2009; purified firefly luciferase, luminescence, 8 min; Luciferin 4-monooxygenase (Photinus pyralis), P08659; 72,000 compounds, 2.2% hits; Potency, µM (titrated, usually from 57.1 µM), usual class: inhibitors; also: nearly all actives have a fitted effect of over 40% in size
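Luminescence read-out after 8 min at room temperature; enzyme reaction used luciferin plus 10 uM ATP (linear range) in imidazole buffer pH 7.2 with KCl, MgCl2, Tween 20 and BSA. Each sample was run as a titration.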
Numbers stand for hits; i = inactive; ? = inconclusive; nt = no result shown; [ ] = remark or other dose. Unless noted, calls follow the shape of the dose curve; as a rule, active = well fitted curve in the direction sought with a large enough effect; inconclusive = small, poorly fitted or top-dose-only effect, or another doubt; inactive = no such curve, though single readings can be large; an effect the other way counts as inactive or inconclusive.

SMILES | ERK AVP block | PK Bst | 15-hLO inh | HADH2 inh | HSD17B inh | FLuc inh
CN1CCN(c2ccc(Cl)cc2NC(=O)c2cccc(S(=O)(=O)N(C)C)c2)CC1 | i | i | i | i | i | i
N#Cc1ccc(CN2CCCC3(CCN(C(=O)c4cc(C(F)(F)F)cc(C(F)(F)F)c4)CC3)C2)cc1 | i | nt | i | i | i | i[11.4 µM]
COc1ccccc1Nc1nc(C2(C)CCC(=O)O2)cs1 (configuration not stated) | ? | i | i | i | i | i
COc1cccc(N2CCN(CC(=O)Nc3nnc(-c4ccccc4)s3)CC2)c1 | i | i | i | i | i | i
CC1CCCCN1CCNC(=O)Cn1nc(-c2ccccc2)ccc1=O (configuration not stated) | i | i | i | i | i | i
C[C@H](OP(=O)(O)O)[C@H](N)C(=O)O | i[11.5 µM] | nt | i[11.4 µM] | i[11.4 µM] | i[11.4 µM] | i[11.4 µM]
COCCn1c(=O)c(-c2ccc(F)cc2)nc2cnc(Oc3cccc(Cl)c3)nc21 | i | nt | i | ? | 5µM | i[11.4 µM]
O=C(c1ccccc1-c1nc2ccccc2[nH]1)N1CCCCC1 | i | i | i | i | i | i
C=Cc1c(C)/c2[n-]/c1=C\c1[n-]c(c(CC)c1C)/C=c1\[n-]c3c(c1C)C(=O)C(C(=O)[O-])C=3c1[n-]c(c(C)c1CCC(=O)[O-])\C=2.[Cu].[Na+].[Na+] (configuration not stated) | i | nt | 6.3µM | nt | 6.3µM | nt
Cc1ccc(S(=O)(=O)c2cc3c(=O)n4ccccc4nc3n(CC3CCCO3)c2=N)cc1 (configuration not stated) | i | i | i | i | 16µM | i
CCn1c(SCc2ccc(C(=O)OC)o2)nc2sc3c(c2c1=O)CCCC3 | i | i | i | i | i | i
Cc1oc2cc(O)ccc2c(=O)c1-c1cnn(-c2ccccc2)c1 | nt | i | nt | nt | nt | i
Cc1cccn2c(=O)c3cc(C#N)c(=N)n(CCN4CCOCC4)c3nc12 | i | i | i | ? | 31.6µM | i
CCNc1ncc2nc(-c3ccccc3)c(=O)n(Cc3cccc(OC)c3)c2n1 | i | nt | i | i | 1.3µM | i[11.4 µM]
CCCNC(=O)OC[C@@H]1O[C@H](CCO/N=C(\C)CCC(=O)OC[C@@H]2O[C@H](C#Cc3ccccc3)C=C[C@@H]2Oc2ccc(C)cc2)C=C[C@@H]1Oc1ccc(OC)cc1 | i[11.5 µM] | nt | i[11.4 µM] | i[11.4 µM] | i[11.4 µM] | i[11.4 µM]
C=CCn1cnc2c(c1=O)c1nc3ccccc3nc1n2/N=C/c1ccccn1 | i | i | i | 32µM | ? | i
CS(=O)(=O)Nc1c(O)ccc2c1CCC[C@H]2C1=NCCN1 | i | nt | ? | i | i | i
COC(=O)c1ccc(C(NC(=O)OCc2ccccc2)/C(=C/[C@@H](C)C(=O)NCCF)c2cccnc2)cc1 (some centres not stated) | i | nt | i | i | i | nt
CC(CC1C(C#N)=C(N)SC(N)=C1C#N)c1ccccc1 (configuration not stated) | i | i | 15.8µM | 31.6µM | ? | i
Nc1nc(N)c2nn(-c3ccc(C(=O)O)cc3)nc2n1 | i[11.5 µM] | nt | i[11.4 µM] | i[11.4 µM] | 4µM | i[11.4 µM]
O=C(O)CCc1ccc(-c2ccccc2)n1-c1cccc(O)c1 | ? | i | 10µM | ? | 31.6µM | i
CCOCCCNc1nc2ccccc2[nH]1 | i | i | i | i | i | i
O=c1c(CCc2ccccc2)nc2cnc(N3CCOCC3)nc2n1C[C@H]1CCCO1 | i | nt | i | i | 20µM | i[11.4 µM]
CCN1C(=O)[C@H]2[C@H]3[C@H](O)[C@H](O)C/C(=N/O[C@@H](C)c4cc(-c5c(C)cc(C)cc5C)no4)[C@@H]3CC[C@@H]2C1=O | i[11.5 µM] | nt | i[11.4 µM] | i[11.4 µM] | i[11.4 µM] | i[11.4 µM]
COC(=O)c1ccccc1NC(=O)C1CC(=O)N(c2ccccc2)C1 (configuration not stated) | i | nt | i | i | i | i
SMILES | ERK AVP block | PK Bst | 15-hLO inh | HADH2 inh | HSD17B inh | FLuc inh
CN1CCN(c2ncc3ncc(=O)n(CCc4ccccc4)c3n2)CC1 | i | nt | i | i | ? | i[11.4 µM]
O=c1c2[nH]c3ccc(F)cc3c2ncn1C1CCCCC1 | i | i | i | i | 32µM | i
N#CC1=C2SCN(c3ccccc3)CN2C(=O)CC1c1c(Cl)cccc1Cl (configuration not stated) | ? | nt | 3.2µM | 1µM | 32µM | i
COC(=O)c1cccc(NC(=O)NC2CCCN2S(=O)(=O)c2ccc(Cl)cc2)c1 (configuration not stated) | ? | 9.5 | i | i | i | i
CCOC(=O)N1CCN(c2cc3[nH]c(=S)[nH]c3cc2F)CC1 | i | i | ? | ? | 32µM | i
CN1[C@@H]2CC[C@H]1CC(OC(=O)[C@@H](CO)c1ccccc1)C2 (some centres not stated) | i | nt | i | i | i | i[11.4 µM]
O=C(COc1ccccc1O)c1cccs1 | i | i | i | i | i | i
CCN(c1cccc(C)c1)S(=O)(=O)c1ccc2[nH]c(=O)c(=O)[nH]c2c1 | i | i | i | ? | 25µM | i
CC(C)NCC(O)Cn1c2c(c3ccccc31)CCc1c-2cnn1-c1ccccc1 (configuration not stated) | ? | ? | 13µM | ? | 32µM | i
CN1CCc2c(n(CC(O)CN3C(=O)c4ccccc4S3(=O)=O)c3ccccc23)C1=O (configuration not stated) | nt | i | nt | nt | nt | i
COCCn1c(=O)c(-c2cc(F)cc(F)c2)nc2cnc(Oc3ccccc3)nc21 | i | nt | i | i | ? | i[11.4 µM]
Clc1ccccc1-c1nccc(NCc2cccs2)n1 | 15.8µM | nt | i | i | i | i[2.29 µM]
CC(=O)N(Cc1cccnc1)Cc1cc2ccc(C)cc2[nH]c1=O | i | i | i | i | ? | i
Nc1ncnc2c1ncn2[C@@H]1O[C@@H](C(=O)NC2CC2)[C@H](O)[C@@H]1O | ? | nt | i | i | i | i
COC(=O)C/C=C\[C@@H](C)[C@@H](/C=N\OC[C@@H](O)COCc1ccco1)OC | i[11.5 µM] | nt | i[11.4 µM] | i[11.4 µM] | i[11.4 µM] | i[11.4 µM]
COc1ccc(OC)c(C2CC(=O)N3CN(c4ccc(C)c(Cl)c4)CSC3=C2C#N)c1 (configuration not stated) | i | nt | ? | ? | ? | i
O=c1c(CCc2ccccc2)nc2cnc(N3CCNCC3)nc2n1CCc1ccccc1 | ? | nt | i | i | 32µM | i[11.4 µM]
COc1ccc2cnn(-c3ccccc3)c(=O)c2c1OC | i | i | i | i | i | i
O=CN1CCN(C[C@H](O)CN2CCCCC2)CC1 | i[11.5 µM] | nt | i[11.4 µM] | ? | i[11.4 µM] | i[11.4 µM]
FC(F)(F)c1cc(CN2CC[C@@]3(CCCNC3)C2)cc(C(F)(F)F)c1 | i | nt | i | i | i | i[11.4 µM]
COC(=O)c1ccccc1NC(=O)Cn1c(=O)oc2ccc(Cl)cc21 | i | nt | i | 25.1µM | 25.1µM | i
Cc1ccc(Nc2nc(N3CCOCC3)nc(N3CCOCC3)n2)cc1 | i | nt | i | i | i | i
COc1cc(NC(=O)c2cc3c(C)nc4ccccc4c3o2)cc(OC)c1OC | ? | nt | i | i | i | i
COc1ccc(-c2ccc(-c3nnn(CC(=O)N4CCOCC4)n3)cc2)cc1 | i | 2.64 | i | ? | 20µM | 1.58µM
Cc1nc2nc(-c3ccccc3)cc(=O)n2[nH]1 | i | nt | i | i | i | 25µM
CCC(=O)Oc1ccc2c(C)c(Cl)c(=O)oc2c1 | ? | nt | i | i | i | i
CN(C)Cc1ccc(C(C)(C)C)cc1-c1cc(C(C)(C)C)ccc1CN(C)C | i[11.5 µM] | nt | i[11.4 µM] | i[11.4 µM] | i[11.4 µM] | i[11.4 µM]
